PubChem BioAssay AID720534 (National Center for Advancing Translational Sciences (NCATS), 2013)
Among all 1,600 compounds or so, about 990 (62%) were called active. Another 30% or so got no clear call; they are omitted. The call rests on the fitted dose curve; in most records, active means well fitted inhibition curve with a large enough effect; inconclusive means small, poorly fitted or top-dose-only effect; inactive means no such curve, though single readings can be large or run the other way. So high a share suggests a set chosen from earlier hits. Many of the other results were omitted from the sample, so actives are more common in it than they were.

assay: qHTS for Inhibitors of TGF-b: Confirmation of Cherry Picks; settings: HepG2 CAGA-GFP TGF-b reporter, GFP fluorescence, 18 h; cells stimulated with TGF-beta, 500 pg/mL; further: nearly all actives have a fitted effect of over 65% in size
Source text: TGF-b is a main component in the TGF-b signaling pathway which plays diverse roles in cellular and development pathways. TGF-b is mediated through transcription factors called "Smads". Although the Smad-dependent pathway is the primary canonical TGF-b signaling mode, TGF-b1 can also activate alternative signaling pathways, including those involving MAPK (ERK, JNK and p38). This interaction may mediate or enhance Smad-dependent responses, or can exert Smad-independent effects. The complexity of this signaling cascade allows the TGF-b superfamily to perform unique, overlapping or redundant functions. We believe that targeting the TGF-beta pathway at the Smad-transcription factor level may eliminate the consequences of disrupting the entire pathway and offer specificity without affecting other signaling pathways. Smad3 is the primary transducer of TGF-b's signals and Smad3 regulates many functions attributed to TGF-b signaling. We hypothesize that Smad3 inhibitors will selectively eliminate Smad3-specific TGF-beta signals without undesired off-target effects. We aim to identify Smad3-small molecule antagonists using a quantitative high throughput screening (qHTS) approach. In this assay, hits identified from the primary screen were re-tested. MH087449NIH Chemical Genomics Center [NCGC] NIH Molecular Libraries Probe Centers Network [MLPCN] MLPCN Grant: MH087449 Assay Submitter (PI): Sushil Rane, National Institute of Diabetes and Kidney Diseases
Suspensions of trypsinized HEPG2 CAGA-GFP cells were dispensed into white, tissue culture-treated, solid 1536-well plates at 5uL/well (1000 cells/well final concentration) in DMEM medium supplemented with 1% FBS. Plates were incubated at 37 degrees C for 2 hours, after which 23 nL of compounds or DMSO were delivered to each well using a pin tool. One uL of recombinant TGF-beta in DMEM (1% FBS) was then dispensed (500 pg/mL final concentration), and plates were incubated at 37 degrees C for 18 hours. The plates were measured on an Acumen eX3 Explorer plate reader for GFP fluorescence (ex488/em500-530). GFP values were calculated by determining the mean GFP fluorescence of individual cells, and compiling these values for each well to determine a total well GFP signal. The %Activity was determined from the corrected fluorescence values. A titration of the known TGF-B inhibitor SB431542 was included to monitor plate performance, while unstimulated HEPG2 (-TGF-B) control wells were used to normalize %Activity of identified inhibitors; unstimulated wells corresponded to 100%Activity (full inhibition), while stimulated cell controls (+DMSO) were used to normalize 0%Activity (no inhibition). Concentration-response curves were fitted to the signals arising from the resulting fluorescence. The concentration-effect curves were then classified based on curve quality (r2), response magnitude and degree of measured activity, and compounds were subsequently categorized based on their curve class.
Potency means the concentration at half of the fitted maximal effect.

| Structure (SMILES) | Potency |
| --- | --- |
| COC(=O)C1=C(c2cc3ccccc3o2)C[C@@H]2CC[C@H]1N2C(=O)NC1CCCCC1 | 20.6 µM (active) |
| CN(C(=O)c1cccc(NC(=O)Cc2cccc([N+](=O)[O-])c2)c1)C1CCCCC1 | 13 µM (active) |
| O=Cc1cn(Cc2ccc(F)cc2Cl)c2ccccc12 | 9.2 µM (active) |
| CC[C@H]1CN2CCc3cc(OC)c(OC)cc3[C@@H]2C[C@@H]1C[C@H]1NCCc2cc(OC)c(OC)cc21 | 0.0231 µM (active) |
| CCC(C)(O)C(=O)OC1C(=O)OC2CC3C(C)=CC(=O)C(O)C3(C)C3C4(O)OCC23C1C(C)C4O (stereo not given) | 0.291 µM (active) |
